High-throughput results: PubChem BioAssay, National Center for Advancing Translational Sciences (NCATS)
The list is not random: actives were taken first. Their share in the collection is about 8.8%.
ALDH1A1 block = ALDH1A1 (human) enzyme inhibition; P00352; actives 7.3% (n = 220,000); Purified ALDH1A1, NADH fluorescence, propionaldehyde substrate; AID 1030; Potency, µM (top dose mostly 75.3 µM), for inactives: at the highest dose activity, negative = inhibition, actives largely listed as inhibitors;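 note: plate controls were no enzyme wells and a reference inhibitor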
Target sequence (P00352 whole entry, looked up): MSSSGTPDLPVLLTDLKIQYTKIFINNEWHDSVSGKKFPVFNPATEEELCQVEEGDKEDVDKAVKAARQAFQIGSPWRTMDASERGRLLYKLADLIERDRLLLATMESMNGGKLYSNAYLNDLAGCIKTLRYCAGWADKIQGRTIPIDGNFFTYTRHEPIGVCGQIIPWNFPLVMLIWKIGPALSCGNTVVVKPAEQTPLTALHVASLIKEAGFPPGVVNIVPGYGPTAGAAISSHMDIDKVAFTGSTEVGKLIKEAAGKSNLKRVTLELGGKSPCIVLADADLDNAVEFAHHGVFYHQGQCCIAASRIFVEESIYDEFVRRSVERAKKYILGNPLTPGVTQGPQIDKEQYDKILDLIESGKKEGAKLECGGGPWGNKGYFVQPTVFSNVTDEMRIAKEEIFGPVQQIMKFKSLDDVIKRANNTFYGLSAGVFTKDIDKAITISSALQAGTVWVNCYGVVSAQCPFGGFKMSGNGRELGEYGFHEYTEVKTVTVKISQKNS
HPGD block = blocks human HPGD enzyme activity; Potency, µM, for the others: at the top dose activity change, negative = inhibition, actives largely listed as inhibitors; P15428; actives 4.3% (n = 150,000); AID 894; purified HPGD, NADH fluorescence kinetic, PGE2 substrate; note: % is set by controls: 0 for no effect and ±100 for the full control effect
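NADH formation kinetics: reaction with 30 uM PGE2 and 1 mM NAD+ (final), 20 nM enzyme, Tris-HCl pH 8 with Tween 20, after 15 min compound preincubation at room temperature. Fluorescence change, last versus first of five reads.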
HTT ATP protect = Huntington cell model cytoprotection by ATP luminescence; PC12 HTT-Q103 induced, cytoprotection, ATP luminescence, 40 h; Potency, µM (top dose mostly 56.4 µM), inactives show cytoprotection (ATP increase), hits mostly activators; actives 0.14% (n = 230,000); active = well fitted curve in the direction sought with a large enough effect; inconclusive = small, poorly fitted or top-dose-only effect, or another doubt; inactive = no such curve, though single readings can be large; an effect the other way counts as inactive or inconclusive; note: % of control where 0% means no effect; nearly all actives have a fitted effect of over 45% in size
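Stable PC12 Q103-GFP cells in serum-supplemented, phenol red-free DMEM; induction by tebufenozide at 100 nM final; compound dose series; cell viability quantified luminescently from ATP.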
LMNA splice mod = modulators of lamin A splicing; AID 1487; actives 0.01% (n = 200,000); HeLa LMNA splicing GFP/RFP minigene ratio, 48 h; Potency, µM (highest dose often 46.1 µM), for the others: at the highest dose ratio change, negative = inhibition, most hits filed as inhibitors; active = well fitted inhibition curve with a large enough effect in the signal ratio, with a control signal flat, not every such curve was filed as active; inconclusive = small, poorly fitted or top-dose-only effect, or effect the other way, or a change in a side signal; the % refers to the signal ratio; note: % is set by controls: 0 for no effect and ±100 for the full control effect
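Read-out is the ratio of GFP to DsRed2 object intensity, acquired by 488 nm laser-scanning cytometry on HeLa lamin A-EGFP minigene reporter cells. Compound incubation 48 hrs at 37 °C in Opti-MEM with 2% FBS; DMSO 0.5% final.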
HTT aggregate = inhibitors of mutant huntingtin aggregate formation in PC12 cells; PC12 HttQ103-GFP aggregates, Acumen cytometry, 40 h; Potency, µM (series often up to 46.1 µM), without a hit: at the highest dose activity change, negative = inhibition, actives largely listed as inhibitors; actives 1.1% (n = 220,000); AID 1688; active = well fitted curve in the direction sought with a large enough effect; inconclusive = small, poorly fitted or top-dose-only effect, or another doubt; inactive = no such curve, though single readings can be large; an effect the other way counts as inactive or inconclusive; note: % is set by controls: 0 for no effect and ±100 for the full control effect; nearly all actives have a fitted effect of over 60% in size
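Huntingtin Q103 exon 1–GFP aggregates in induced PC12 cells (100 nM tebufenozide) were quantified by cytometry from lysates, with compounds dosed in titration.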
* = called active by the depositor; ? = inconclusive; / = no result given; ! = repeats disagree; [ ] = remark or other dose. Unless noted, calls come from the whole dose curve; as a rule, active = well fitted inhibition curve with a large enough effect (not every such curve was filed as active); inconclusive = small, poorly fitted or top-dose-only effect, or another doubt; inactive = no such curve, though single readings can be large or run the other way. Potency is the fitted concentration of half-maximal effect.

SMILES	ALDH1A1 block	HPGD block	HTT ATP protect	LMNA splice mod	HTT aggregate
CCOC(=O)Cn1c(=O)n(-c2ccccc2OC)c2nc(-c3ccccc3C)nc(C(N)=O)c21	/	/	/	9%[46 µM]	/
Cc1ccccc1NC(=S)NCCO	3%	/	-28%	/	3%
COc1ccc(-n2c(SCC(=O)Nc3ccc4c(c3)OCO4)nc3c(c2=O)SCC3)cc1	?	?	-43%	-5%	-1%
CN1C(=S)SC(C)(NO)C1(C)C (stereo unspecified)	0.79µM*	-27%	0%[0.074 µM]	15%	-6%
OCCC1CN(Cc2c(O)ccc3ccccc23)CCN1CCc1ccccc1 (stereo unspecified)	11µM*	/	-3%[10 µM]	?	-4%[9.22 µM]
CCN(CC)C(=O)c1cccc(-c2ccc(OC)cc2)c1	16%	14µM*	2%[0.074 µM]	?	2%
COCC(=O)N(Cc1cc2ccccc2[nH]c1=O)c1ccc(OC)cc1	32µM*	-20%	-5%[0.074 µM]	4%	-8%
CCCCOc1ccc([N+](=O)[O-])cc1C(=O)O	5%	/	/	9%[46 µM]	17%
Cc1cc(C(=O)CCl)c(C)n1CCc1ccccc1	0.032µM*	/	9%[10 µM]	?	-23%
Cc1cccc(N2C(=O)/C(=C\c3ccc(OC(F)F)cc3)c3ccccc3C2=O)c1	?	10µM*	-4%[10 µM]	-8%	?
Cc1ccc(Cn2c(CN3CCC(C(=O)NCC(C)c4ccccc4)CC3)cc3ccccc32)cc1 (stereo unspecified)	/	/	/	-28%[46 µM]	/
CN(CC#CC(O)(c1ccccc1)c1ccccc1)C(C)(C)C	12%	/	19%[10 µM]	/	3%[9.22 µM]
COc1cccc(S(=O)(=O)Nc2cccc(C(=O)N3CCOCC3)c2)c1	14µM*	-1%	24%[1.9 µM]	0%	-21%
Cc1ccccc1C(=O)NC(=S)Nc1ccc(S(=O)(=O)N2CCN(C)CC2)cc1	10µM*	?	-17%	-5%	-13%
COc1ccc(-c2nc3c(c4c2C[C@H](c2ccccc2)OC4)CN(C(=O)C2CCCCC2)CC3)c(C)c1	?	-8%	-7%[10 µM]	10%[9.22 µM]	/
Cc1nc2ccccn2c1C(=O)NNS(=O)(=O)c1ccc(Cl)cc1	8.9µM*	/	17%[10 µM]	/	13%[9.22 µM]
O=C1CCCC2=C1C1(O)C(=O)c3ccccc3C1(O)O2 (stereo unspecified)	4µM*	-2%	-8%[10 µM]	23%	-10%
Cc1cc(NC(=O)C2CC2)n(-c2nc3ccccc3s2)n1	?	/	-14%[10 µM]	-9%[46 µM]	-13%
CCN(CC)S(=O)(=O)c1ccc(-c2csc(C)n2)cc1	25µM*	/	-127%	/	-22%
Cc1cc(Cl)ccc1OCC(=O)NC1CCCC1	6%	14µM*	2%[10 µM]	?	-10%
O=C(Nc1ccccc1F)c1ccc(COc2ccc(Cl)cc2Cl)o1	28µM*	-15%	21%[10 µM]	-13%	-5%
Cc1ccc(O)c(C2=NOC(O)(C(F)(F)F)C2)c1 (stereo unspecified)	3%	14µM*	3%	0%	-7%
O=C(N(c1ccccc1)c1ccccc1)N(c1ccccc1)c1ccccc1	-13%	/	-2%[10 µM]	/	11%[9.22 µM]
Cc1ccc(CN(C(=O)c2csnn2)C(C(=O)NC2CCCC2)c2ccc(C)o2)cc1 (stereo unspecified)	14µM*	-17%	-15%[10 µM]	-13%	3%
CN(C)CCCN(Cc1ccccc1)C(=S)Nc1cccc(C(F)(F)F)c1	-4%	/	/	?	0.0006µM*
SMILES	ALDH1A1 block	HPGD block	HTT ATP protect	LMNA splice mod	HTT aggregate
COc1ccc(CNC(=O)CN(Cc2ccc(OC)cc2)C(=O)c2csnn2)cc1	2.2µM*	/	-21%[10 µM]	/	4%[9.22 µM]
CN(Cc1ccccc1)C(=S)NC(=O)c1ccc(-c2ccccc2)cc1	?	14µM*	17%[10 µM]	-4%	15%
Cc1ccc(S(=O)(=O)C(CNC(=O)COc2ccccc2)c2cccs2)cc1 (stereo unspecified)	/	/	/	-5%[46 µM]	/
Cc1cc(C(=O)O)ccc1-n1c(C)cc(C=C2C(=O)c3ccccc3C2=O)c1C	10µM*	/	1%[10 µM]	/	11%[9.22 µM]
Cc1ccc(NC(=O)COC(=O)CCC(=O)c2ccc(C(C)(C)C)cc2)c([N+](=O)[O-])c1	0.5µM*	-21%	-6%[0.074 µM]	10%	-15%
Cc1ccc(N(Cc2ccccc2)Cc2ccccc2)cc1	9%[13.5 µM]	-5%	7%[10 µM]	/	/
CC(C)(C)c1csc(NC(=O)Cn2cnc3ccccc3c2=O)n1	13µM*	20µM*	12%[10 µM]	3%	-7%
Cn1sc(NC(=O)c2ccccc2Cl)nc1=O	11µM*	14µM*	-28%	8%	28%
CCCCCNC(=O)c1c[nH]c2ccc(S(=O)(=O)N3CCC(C)CC3)cc2c1=O	/	/	/	12%[46 µM]	/
Cc1ccc(-c2nnc(-n3nc(C)cc3C)c3ccccc23)cc1	9%	-13%	-9%[10 µM]	-11%	-6%
O=C(Cc1nc(-c2ccc([N+](=O)[O-])cc2)cs1)Nc1ccccc1	8.9µM*	-19%	9%	-4%	0%
Cc1ccc(NNS(=O)(=O)c2ccc(C)cc2)cc1	6.3µM*	4µM*	-34%	8%	12%
CCOC(=O)N1CCC(n2c(SCC(=O)NCCC3=CCCCC3)nc3ccccc3c2=O)CC1	13µM*	-9%	-22%	?	?
CC1CN(c2ccc([N+](=O)[O-])cc2C#N)CC(C)O1 (stereo unspecified)	14µM*	/	-20%	/	18%
CCCCC[C@H](O)/C=C/[C@H]1[C@H](O)CC(=O)[C@@H]1C/C=C\CCCC(=O)O	-1%	-17%	?	/	2%
CCN1CCCc2cc(CN(CCN3CCOCC3)C(=S)Nc3ccccc3OC)ccc21	?	/	-22%	?	-5%[9.22 µM]
CCOC(=O)C1CCN(C(=O)Nc2ccc(NC(=O)C3CCN(C(=O)OCC)CC3)cc2)CC1	-2%	-5%	10%	4%	?
CCN(CC)S(=O)(=O)c1ccc(C(=O)Nc2ccc(Cc3ccncc3)cc2)cc1	?	/	0%[10 µM]	/	-5%[9.22 µM]
CCN1CCN(C(=O)c2cnn(-c3ccc(F)cc3F)c2C2CCN(C(=O)OC(C)(C)C)CC2)CC1	/	/	/	18%[46 µM]	/
O=C(C(Cc1ccccc1)n1cccc1)N1CCN(Cc2ccccc2)CC1 (stereo unspecified)	?	-1%	-6%	-9%	?
Cc1cccc(OCC(=O)N(Cc2ccc(N(C)C)cc2)C2CCS(=O)(=O)C2)c1 (stereo unspecified)	/	/	-2%[10 µM]	/	-11%[9.22 µM]
CN(Cc1cnn(C)c1)C(=O)c1sc2cccc(Cl)c2c1Cl	?	28µM*	7%	?	-18%
CCc1ccccc1NC(=O)c1cc(S(=O)(=O)N(CC)c2ccccc2)ccc1F	/	/	/	-7%[46 µM]	/
CCOc1ccc2nc(SC3CC(=O)N(c4ccc(OC)cc4OC)C3=O)sc2c1 (stereo unspecified)	25µM*	/	/	?	/
Cc1ccc(S(=O)(=O)N2c3ccc(S(N)(=O)=O)cc3CC2C)cc1 (stereo unspecified)	25µM*	-6%	-5%[0.074 µM]	3%	5%
O=C(NCc1ccc(F)cc1)c1cnc(N2CCCCC2)c2ccccc12	/	/	/	19%[46 µM]	/
